Source: PubChem BioAssay AID588689 (Southern Research Specialized Biocontainment Screening …, 2011)
Out of some 340,000 compounds screened, about 1,000 (0.29%) were called active. No stated cut-off is given here; in the data, inconclusive means inhibition above about 29% without an active follow-up result; inactive means below that. These entries were drawn from the full list. Potency and affinity values are given separately.

What follows are compounds tested against Genome polyprotein (Dengue virus type 2 (strain 16681-PDK53)) (UniProt P29991) (assay: flavivirus cap methylation enzyme inhibition – biochemical, confirmation dose response, primary screen (AID 588689)). Details: Dengue-2 NS5 methyltransferase capping enzyme assay, at 25 µM, hits give high values.

Compound | inhibition
O=[N+]([O-])c1cc(F)c(N2CCCCC2)cc1N1CCOCC1 | -8.91% (inactive)
N#Cc1cc(N2CCCCC2)c([N+](=O)[O-])cc1C#N | -5.36% (inactive)
O=C(NCc1ccccc1Cl)C(=O)NCC1OCCN1S(=O)(=O)c1ccc(F)cc1 (configuration not stated) | -4.82% (inactive)
CCc1ccc2c(c1)C(=O)C(=O)N2CCS(=O)(=O)c1ccccc1 | -11.6% (inactive)
COc1ccc(/C=C2\SC(=S)N(C(Cc3ccccc3)C(=O)O)C2=O)cc1 (configuration not stated) | 20.7% (inactive)
COc1cccc(/C=C2/SC(=S)N(CCCC(=O)Nc3ccc(O)cc3)C2=O)c1 | -5.15% (inactive)
O=C(O)C(Cc1ccccc1)N1C(=O)/C(=C/c2cccnc2)SC1=S (configuration not stated) | 8.37% (inactive)
O=C(O)C(Cc1ccccc1)N1C(=O)/C(=C/c2ccccc2)SC1=S (configuration not stated) | 15.5% (inactive)
COc1cc2c(=O)[nH]c3cc([N+](=O)[O-])ccc3c2cc1[N+](=O)[O-] | 8.05% (inactive)
CCC(=O)Nc1nnc(Cc2ccccc2)s1 | 1.61% (inactive)
CCN(CC)CCN1C(=O)C(=O)/C(=C(/O)c2ccc(S(=O)(=O)N3CCOCC3)cc2)C1c1ccc(Cl)cc1 (configuration not stated) | -6.64% (inactive)
COc1ccccc1NS(=O)(=O)c1cccs1 | 0% (inactive)
O=S(=O)(Nc1cccc2ccccc12)c1cccs1 | -1.29% (inactive)
O=C(CN1C(=O)/C(=C\c2cccc(Br)c2)Oc2ccccc21)NCCCN1CCOCC1 | 0.88% (inactive)
O=C(CCCN1C(=O)/C(=C/c2ccccc2Cl)SC1=S)NNC(=O)c1ccccc1 | 8.33% (inactive)
O=C(CN1C(=O)/C(=C/c2cccc(Br)c2)SC1=S)N1CCCC1 | -5.1% (inactive)
CCN1C(=O)C(=Cc2cccc(OC)c2Oc2ccc([N+](=O)[O-])cc2[N+](=O)[O-])SC1=S | -1.31% (inactive)
O/N=C/c1cc(Br)ccc1OCc1ccccc1F | 8.73% (inactive)
Cc1cc(NC(=O)CN2C(=O)/C(=C/c3ccccc3F)SC2=S)no1 | 2.68% (inactive)

Compound | inhibition
O=C1/C(=C\c2cccc([N+](=O)[O-])c2O)SC(=S)N1Cc1ccccc1 | 32.5% (inactive)
CN1CCN(c2ccc(NS(=O)(=O)c3ccc(Cl)cc3)cn2)CC1 | -7.03% (inactive)
Cc1nnc(NC(=O)CC23CC4CC(CC(C4)C2)C3)s1 | -6.26% (inactive)
O=C(Nc1ccc2c(c1)OCO2)C1CCN(S(=O)(=O)c2cccc3cccnc23)CC1 | 2.93% (inactive)
CCCOc1ccc(/C=C/C(=O)OCC(=O)N(C)c2c(N)n(Cc3ccccc3)c(=O)[nH]c2=O)cc1OCC | 3.69% (inactive)
CC(C)N(O)C(=O)NC(C)(C)C | 0% (inactive)
COc1ccc(NC2=CC(=O)N(C)C2=O)cc1 | -10.2% (inactive)
COc1ccc(C(=O)Nc2cccc(-c3ccc4nncn4n3)c2)cc1OC | 2.3% (inactive)
Cc1c(N=C/C=C2\N(C)c3ccccc3C2(C)C)c(=O)n(-c2ccccc2)n1C | -3.46% (inactive)
CCc1cc(=O)oc2c3c(cc(OCC(=O)NCCCn4ccnc4)c12)OC(C)(C)CC3 | -1.45% (inactive)
OCC[C@H]1C[C@H](O)[C@@H](O)[C@]2(OCCc3ccccc32)O1 | -1.2% (inactive)
COc1cc(CNc2ccc(N3CCCC3)cc2)ccc1OCc1ccccc1 | 12.3% (inactive)
COc1cc(CNc2ccc(S(N)(=O)=O)cc2)ccc1OCc1ccccc1F | -6.36% (inactive)
CCOc1c(Cl)cc(CNc2ccc(S(N)(=O)=O)cc2)cc1OC | -1.46% (inactive)
CCOc1c(Br)cc(CNc2ccc(N3CCOCC3)cc2)cc1OC | 70.4% (inactive)
COc1cc(CNc2ccc(N3CCCC3)cc2)cc(Cl)c1OC | 13.9% (inactive)
CCOc1cc(CNc2ccc(S(N)(=O)=O)cc2)cc(Cl)c1OC | 3.64% (inactive)
Cc1nn(C)c(Cl)c1CN1CCCC(CCC(=O)NCc2ccccc2F)C1 (configuration not stated) | 0% (inactive)
CCN1C(=O)[C@@H]2[C@@H](c3ccc(-c4ccc(OC)cc4)c(OC)c3)N3CCCC[C@@]3(C(=O)OC)[C@@H]2C1=O | 17.5% (inactive)

Compound | inhibition
CCN1CCN(C(=O)CCc2nnc(CCc3c[nH]c4ccccc34)o2)[C@@H](C)C1=O | -13.8% (inactive)
CN(C(=O)CSc1nnc(-c2cccnc2)n1-c1ccccc1F)C1CCS(=O)(=O)C1 (configuration not stated) | 5.09% (inactive)
O=C(C1=C(c2ccccc2)C(=O)c2ccccc2C1=O)c1ccccc1 | 3.59% (inactive)
CC(=O)C1=C(c2ccc(Br)cc2)C(=O)c2ccccc2C1=O | 35% (inactive)
COc1cc(NS(=O)(=O)c2ccc(C)cc2)c2c(c1N)C(=O)c1ccccc1C2=O | 9.7% (inactive)
Cc1cc(C)cc(NC2=C(N)C(=O)c3ccccc3C2=O)c1 | 13% (inactive)
Nc1ccc(NC(=O)c2ccccc2)c2c1C(=O)c1ccccc1C2=O | 3.24% (inactive)
Nc1ccccc1NC(=O)c1ccccc1 | 3.27% (inactive)
O=C(NCCc1nc2ccccc2[nH]1)/C(=C/c1ccc2c(c1)OCO2)NC(=O)c1ccc(Cl)cc1Cl | -5.82% (inactive)
CCCCNC(=O)COC(=O)c1c2c(nc3ccccc13)CCC2 | 4.4% (inactive)
Cn1ccnc1C1CCCCN1C(=O)c1cc(COc2ccc(F)cc2F)on1 (configuration not stated) | 1.47% (inactive)
CC(C)c1ccc(S(=O)(=O)Nc2ccc(N3CCOCC3)cc2)cc1 | -9.76% (inactive)
O=C1C(Cl)=C(N2CCOCC2)C(=O)N1CCc1ccccc1 | -0.8% (inactive)
Cc1cccc(C)c1N1C(=O)C(Cl)=C(N2CCCC2)C1=O | -10.8% (inactive)
CN(C)C1=C(Cl)C(=O)N(c2ccc(Cl)c(Cl)c2)C1=O | 26.8% (inactive)
Cc1ccc(N2C(=O)C(Cl)=C(N3CCCCCC3)C2=O)cc1 | -6.21% (inactive)
O=C1C(Cl)=C(N2CCN(Cc3ccccc3)CC2)C(=O)N1c1ccccc1 | 67.7% (inactive)
CN1CCN(C2=C(Cl)C(=O)N(c3ccc(Cl)cc3)C2=O)CC1 | 14.2% (inactive)
O=C(Nc1cccc(-n2cccn2)c1)C1CCCN(Cc2cc3ccccc3[nH]2)C1 (configuration not stated) | -16.8% (inactive)
